Results on 32 compounds are retold here after the supplement of paper PMC9337992.

± gives the standard deviation of the averaged measurements.

The assay has as its system MDAMB468. As to the kind of experiment: cell proliferation (confluence) relative to DMSO control; higher = less growth inhibition. The settings on record: 5 uM; 6 d. How it is done: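 Epigenetic chemical probe screen: 15 TNBC cell lines, 500 cells per well in 384-well plates, treated with 5 uM of each of 36 SGC probes for 6 d. Confluency was imaged by IncuCyte ZOOM and normalised to DMSO control wells. Four replicate wells per compound.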
Regarding `O=C(NCC(=O)N1CCCC1)Nc1ccc2cnccc2c1`, the cell proliferation is 40.6 ± 15%. The result for `CN(C)[C@H]1CN(C2CCc3cccc(F)c32)C[C@@H]1c1ccc(N2CCN(S(C)(=O)=O)CC2)cc1` (some centres not stated) reads 62.7 ± 4.4%. The result for `COc1c(C)cc(NC(=O)c2nn(Cc3ccc(F)cc3)c3c2CN(C(=O)c2ccc[nH]2)C[C@]3(C)C(N)=O)cc1C` reads 35.5 ± 4.7%. `CCN(C(=O)CO)[C@H]1CN(/C(=N\C#N)Nc2cccc(OC(F)F)c2)N=C1c1ccc(Cl)c(Cl)c1` registered a cell proliferation of 55.2 ± 6%. To `Cc1nnc2c3ccccc3c(N[C@@H](C)[C@H](c3ccccc3)N(C)C)nn12` [L-moses] belongs 41 ± 3.8%; to `CCOC(=O)CCNc1cc(N2CCc3ccccc3CC2)nc(-c2cccnc2)n1`, 71.9 ± 10%; to `CC(C)N(CCCNC(=O)Nc1ccc(C(C)(C)C)cc1)C[C@H]1O[C@@H](n2cc(Br)c3c(N)ncnc32)[C@H](O)[C@@H]1O`, 54.2 ± 14%. In turn, `CCC(=O)N1CCOc2c(cc(-c3ccc(OC)c(OC)c3)cc2OC[C@H]2CCCN(C)C2)C1` gave a cell proliferation of 37.1 ± 9%. The result for `COc1cc(-c2cn(C)c(=O)c3cnccc23)c(OC)cc1CN(C)C` reads 53.6 ± 13%. The result for `COc1ccccc1C(=O)Nc1cc2c(cc1N1CCCC1)n(C)c(=O)n2C` reads 39.3 ± 3.8%; that for `CC(C)Oc1ccc(-c2c[nH]cc2CN(C)CCN)cc1`, 19.3 ± 5.7%; that for `CC[C@H](C)n1cc(C)c2c(C(=O)NCc3c(C)cc(C)[nH]c3=O)cc(-c3ccc(N4CCNCC4)nc3)cc21`, 15.4 ± 9%.

On to `CCOC(=O)CCNc1cc(N2CCc3ccccc3CC2)nc(-c2ccccn2)n1`, for which the cell proliferation was found to be 9.55 ± 1.9%.

`O=C(/C=C/N1C[C@H]2C[C@@H]1CN2c1ccccn1)c1ccccc1O` showed a cell proliferation of 75.6 ± 6.1%.

`COc1ccc(CCc2nc3cc(-c4c(C)noc4C)ccc3n2C[C@H](C)N2CCOCC2)cc1Cl` yielded a cell proliferation of 32.8 ± 4%.

`COc1cc(C#N)ccc1S(=O)(=O)Nc1ccc2c(c1)cc(C)c(=O)n2C`: the cell proliferation was 40.4 ± 6.3%. As for `COc1cc2c(NC3CCN(C(C)C)CC3)nc(C3CCCCC3)nc2cc1OCCCN1CCCC1`, the cell proliferation came to 67.2 ± 8%. As to `COc1cc2c(cc1OCCCN1CCCC1)N=C(N)C21CCC1`, the cell proliferation turned out to be 71.6 ± 11%.

`CCCOc1ccn2c(C(C)=O)cc(-c3ccccc3S(C)(=O)=O)c2c1` displayed a cell proliferation of 66 ± 5.1%. With `O=C(NC[C@H](O)CN1CCc2ccccc2C1)c1ccnc(NC2CCC2)c1`, the cell proliferation turned out to be 32 ± 1.8%. The result for `CCCc1cc(C)[nH]c(=O)c1CNC(=O)c1cc(-c2ccnc(N3CCN(C)CC3)c2)cc2c1cnn2C(C)C` reads 67.7 ± 12%. The result for `CNCCN1CCC(OCc2ccccc2)CC1` reads 37.4 ± 6.8%. Compound `Cn1cc(CCn2cnc(-c3cnn(C)c3)c2-c2ccc(C#N)cc2)cn1` had a cell proliferation of 55.5 ± 13%.

The compound `CCn1cc(-c2cccc(C(F)(F)F)c2)c2sc(C(=N)NC3CCS(=O)(=O)CC3)cc2c1=O` yielded a cell proliferation of 29.1 ± 4.8%.

Compound `O=C([C@@H](Cc1cccc(C(F)(F)F)c1)NS(=O)(=O)c1cc(F)c2c(c1)CCNC2)N1CCCC1` showed a cell proliferation of 50.5 ± 25%. The result for `Clc1cc2c(NC3CCCC3)nnc(-c3ccncc3)c2cc1Cl` reads 56.9 ± 7.9%; that for `CC(C)Oc1ccc(-c2c[nH]cc2CN(C)CCO)cc1`, 37 ± 7.3%; that for `COc1ccccc1S(=O)(=O)Nc1ccc2c(c1)CN(C)C(=O)N2`, 23.2 ± 2.7%.

`Cc1cc(=O)n(C)c2cc(N3C(=O)CC[C@H](NS(=O)(=O)CC(C)C)[C@H]3c3ccc(Cl)cc3)ccc12` returned a cell proliferation of 59.3 ± 2.4%. To `CCCc1cc(C)n(C)c(=O)c1CN(C)C(=O)c1cc(-c2ccc(N3CCN(C(C)C)CC3)nc2)cc2c1cnn2C(C)C` belongs 70.4 ± 6.3%; to `CCCc1cc(C)[nH]c(=O)c1CNC(=O)c1cc(-c2ccc(N3CCN(C(C)C)CC3)nc2)cc2c1cnn2C(C)C`, 13.3 ± 14%. In turn, `O=C(c1ccc(C(=O)N2CCC(N3CCCC3)CC2)c(Nc2ccccc2)c1)N1CCC(N2CCCC2)CC1` registered a cell proliferation of 74.9 ± 8.6%.
